CRFR2-BP antag – blocks CRF-induced signaling of the CRF-BP/CRF-R2 complex; AID 588475; HEK293 CRF-R2/CRF-BP, CRF-induced calcium fluorescence; hit rate 0.59% among 350,000; inhibition, % at 11.8 µM;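 active = inhibition of the ligand-induced calcium signal above about 50% at the single tested concentration, limit read from the data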
Myeloid diff 2 – compounds promoting myeloid differentiation | ER-HoxA9 myeloid progenitors, lysozyme-GFP differentiation, flow cytometry | calls only at 10 µM | hit rate 1% among 360,000 | AID 624256;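 active = normalized GFP-positive differentiation at or above the plate's own cutoff, the solvent-only control mean plus 3 SD; inconclusive = no clear call, values can overlap the other calls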;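 also: cells exposed to compound for four days before flow analysis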
CendR NRP1 mod – NRP-1/CendR interaction modulation; FAM-RPARPAR peptide binding to NRP-1, fluorescence polarization; inhibition, % at 25 µM; hit rate 0.85% among 360,000; AID 602438;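 active = inhibition or corrected inhibition above about 18%, plus a signal ratio from 0.5 to 1.5, limit read from the data, passing the limit was not always enough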
Target sequence (O14786 whole entry, looked up): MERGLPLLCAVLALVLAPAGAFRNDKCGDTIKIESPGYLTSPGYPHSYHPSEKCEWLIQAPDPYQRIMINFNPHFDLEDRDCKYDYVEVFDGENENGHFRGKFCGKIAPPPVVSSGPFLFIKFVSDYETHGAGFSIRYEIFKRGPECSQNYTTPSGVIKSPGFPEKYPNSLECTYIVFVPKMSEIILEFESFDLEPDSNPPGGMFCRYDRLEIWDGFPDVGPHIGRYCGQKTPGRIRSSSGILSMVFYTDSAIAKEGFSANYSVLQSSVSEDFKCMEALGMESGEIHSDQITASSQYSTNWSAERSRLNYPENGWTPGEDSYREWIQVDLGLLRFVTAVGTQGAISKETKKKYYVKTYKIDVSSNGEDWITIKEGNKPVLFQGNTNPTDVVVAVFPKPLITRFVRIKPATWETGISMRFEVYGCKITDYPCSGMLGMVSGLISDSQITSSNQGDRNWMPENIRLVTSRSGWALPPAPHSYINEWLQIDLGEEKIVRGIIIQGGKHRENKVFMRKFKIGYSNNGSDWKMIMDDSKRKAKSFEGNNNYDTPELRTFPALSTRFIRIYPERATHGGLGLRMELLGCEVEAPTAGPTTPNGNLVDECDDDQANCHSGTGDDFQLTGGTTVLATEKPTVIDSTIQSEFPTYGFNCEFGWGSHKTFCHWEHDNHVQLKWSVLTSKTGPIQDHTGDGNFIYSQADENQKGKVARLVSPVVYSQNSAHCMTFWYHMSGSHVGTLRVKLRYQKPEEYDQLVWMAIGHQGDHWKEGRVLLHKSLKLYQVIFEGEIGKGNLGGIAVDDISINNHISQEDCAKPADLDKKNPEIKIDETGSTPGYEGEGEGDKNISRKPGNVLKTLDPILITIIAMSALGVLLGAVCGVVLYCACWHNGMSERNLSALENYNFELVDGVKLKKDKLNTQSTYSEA
FAS TE block – FAS thioesterase (human) inhibition; AID 602261; hit rate 0.67% among 360,000; P49327; inhibition, % at 15 µM; recombinant FAS-TE, OMFH fluorogenic substrate, fluorescence endpoint;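 active = compounds whose normalised, plate-corrected inhibition of enzyme fluorescence in the single-dose primary screen is 50% or more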;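 also: 0% = DMSO with enzyme and 100% = substrate without enzyme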
NadD block – NadD (S. aureus) enzyme inhibition; purified NadD enzyme, colorimetric absorbance read-out; inhibition, % at 20 µM; hit rate 0.78% among 360,000; AID 602399; in the data active = inhibition above about 26%
* hit, by the source's call; i = inactive; ? = inconclusive; . = no result shown; + = active, no number. In the library only some 3.6% were active in any assay of this set; here they are far more common.

SMILES	CRFR2-BP antag	Myeloid diff 2	CendR NRP1 mod	FAS TE block	NadD block
COc1ccc(C(=O)C(=O)N2CCN(c3ccc(C)cc3)CC2)cc1OC	.	i	-3.0	.	.
Cc1ccc(S(=O)(=O)Nc2ccc3c(c2)CCC3)cc1	-37.7	i	3.2	13.4	-3.1
CCOc1cc(/C=N/NC(=O)c2ccccc2OCc2ccc(F)cc2)ccc1O	55.7*	i	6.9	15.7	10.2
O=C(COc1ccc(Cl)cc1Br)N1CCN(c2ccccc2)CC1	-3.8	i	33.9*	22.5	1.0
COC(=O)c1ccc(CNC(=O)C2CCC(=O)N(CCc3ccccn3)C2)cc1 (stereo not drawn)	-0.9	i	-0.3	-7.8	-3.4
Cc1c(N2C(=O)C3C4C=CC(C5CC45)C3C2=O)c(=O)n(-c2ccccc2)n1C (stereo not drawn)	115.2*	i	2.3	-1.6	7.2
NC(=O)c1ccccc1NC(=O)c1cc(S(=O)(=O)N2CCCCC2)ccc1N1CCOCC1	-9.2	i	5.4	-1.7	8.1
Cc1ccc(NC(=O)c2cc(NC(=O)/C=C\C(=O)O)ccc2N2CCCCC2)cc1	95.4*	i	-15.2	7.5	3.5
COc1ccccc1NS(=O)(=O)c1cc(N/C(=N\S(=O)(=O)c2ccccc2)c2ccc(F)cc2)ccc1Cl	14.1	i	33.6*	29.7	19.5
Cc1ccc(CN2C(=O)c3ccccc3C2C(=O)NCC2CCCO2)cc1 (stereo not drawn)	15.5	i	8.8	-13.5	-0.7
O=C(CSc1nc(O)c(Cc2ccccc2)c(=O)n1-c1ccccc1)N1CCOCC1	-1.5	i	25.8*	-5.1	-0.6
CCCCOC(=O)c1ccc(S(N)(=O)=O)o1	8.0	i	-16.1	-8.6	-5.9
Cc1cc(S(=O)(=O)NC2CCCCC2)ccc1OCC(=O)N1CCOCC1	-4.5	i	27.0*	-4.8	0.6
CCn1cc(C2=NOC(C(=O)Nc3ccccc3C(=O)OC)C2)c(C)n1 (stereo not drawn)	51.6*	i	14.2	2.0	1.4
N#Cc1cccc(C(Br)S(=O)(=O)c2ccccc2)c1 (stereo not drawn)	11.7	i	3.0	-8.7	1.2
CCNC(=O)C1(C)CCCN(C(=O)c2cc(C)nn2C(C)(C)C)C1 (stereo not drawn)	.	i	-0.5	-7.6	3.8
O=C1NC(=S)NC1=Cc1ccco1	13.6	i	-10.9	-7.8	1.6
COc1ccc(CCNC(N)=S)cc1OC	62.8*	i	-5.0	-9.8	2.6
CCC(C)NC(=S)NNC(=O)c1ccc(C(C)(C)C)cc1 (stereo not drawn)	17.1	i	9.3	-3.7	-0.8
Cc1cccc(NC(=O)Nc2ccc(F)cc2)n1	-23.9	+	10.3	0.0	-1.6
Cc1cccc(NS(=O)(=O)c2ccc(NS(=O)(=O)c3cccs3)cc2)c1	-6.1	i	-13.5	-1.1	-6.3
O=C(NC(Cc1ccccc1)c1nc2ccccc2[nH]1)c1ccc(Cl)c([N+](=O)[O-])c1 (stereo not drawn)	76.2*	i	4.1	25.5	6.6
CC(C)(CNC(=O)c1cc(Cl)c(O)c(Cl)c1)N1CCCCC1	55.4*	i	6.9	-6.0	0.2
Cc1ccc(S(=O)(=O)N/N=C\c2cn(CC(N)=O)c3ccccc23)cc1C	-2.8	i	25.2*	-1.8	0.0
O=S(=O)(c1ccccc1)c1cnc2ccccc2c1	-2.5	i	26.5*	-4.8	-2.2
SMILES	CRFR2-BP antag	Myeloid diff 2	CendR NRP1 mod	FAS TE block	NadD block
COc1ccc(C(C(=O)NC2CCCCC2)N(C(=O)c2sc(C)nc2C)c2ccc(OC)cc2)cc1 (stereo not drawn)	64.3*	i	-22.1	9.2	5.6
CCn1c(=O)c(C(=O)NCc2ccccc2)c(O)c2ccccc21	-9.4	i	-6.1	22.1	-4.7
COc1ccc(C2CCCN2C(=S)Nc2ccc(C)c(C)c2)cc1OC (stereo not drawn)	33.1	i	2.3	7.1	5.9
CC(C)(C)NC(=O)CC1C[C@H](C(=O)N2CCOCC2)[C@@]2(C)c3[nH]c4ccccc4c3CCN2C1=O (stereo partly drawn)	5.3	i	7.8	-5.5	4.2
CCS(=O)(=O)c1nc(S(=O)(=O)c2ccc(Cl)cc2)c(N2CCC(C(N)=O)CC2)s1	-50.7	i	10.0	1.5	2.0
CCC1CN2CCc3cc(OC)c(OC)cc3C2CC1CC1c2cc(OC)c(OC)cc2CCN1C(=O)C(Cc1c[nH]c2ccccc12)NC(=O)OC(C)(C)C (stereo not drawn)	-28.7	+	-35.8	8.5	3.2
C=C1C(=O)[C@]23C[C@H]1CCC2[C@]1(C)CCC[C@@](C)(C(=O)O)C1C[C@@H]3O (stereo partly drawn)	.	?	7.4	-3.9	-5.4
CCN1C[C@@H]2[C@@H]3C(=O)N(Cc4ccccc4)C(=O)[C@@H]3[C@](CC)(C1=O)N2C(=O)c1ccc(C(C)(C)C)cc1	-4.5	i	26.0*	-3.7	0.6
O=C(CSCc1ccc(Br)cc1)NCc1ccccn1	13.4	i	6.3	-1.5	-7.2
O=C(N/N=C/c1ccco1)c1ccccc1OCc1ccc(Br)cc1	-18.5	+	4.1	15.3	10.1
COc1ccc(C(=S)N2CCOCC2)cc1OC(=O)c1cc([N+](=O)[O-])c(C)c([N+](=O)[O-])c1	6.9	i	28.0*	28.1	19.5
CC(C)(C)n1nnnc1CN(Cc1cccnc1)Cc1ccccc1Cl	4.6	+	13.6	-1.5	-0.4
COc1ccccc1NC(=O)C1=C(C)NC(SCC(=O)c2ccccc2)=C(C#N)C1c1ccco1 (stereo not drawn)	-21.1	i	-38.8	17.1	36.5*
O=C(Nc1ccsn1)c1ccc(Cl)cc1Cl	-10.9	i	-1.3	-4.0	-3.1
COCCNC(=O)C1CCCN(Cc2cccc(C#N)c2)CC1 (stereo not drawn)	.	i	-0.2	-9.3	4.9
C#CCOCCOCCOCCNc1nc(N2CCN(C(=O)CCCCCCCCCCNC(=O)[C@H]([C@@H](C)CC)n3cc(CCCCCN)nn3)CC2)nc(N2CCN(C(=O)CCCCCCCCCCNC(=O)[C@H](CO)n3cc(CCCCCN)nn3)CC2)n1	-41.8	i	9.2	-31.1	21.3
COc1cc(C(=S)N2CCOCC2)ccc1OC(=O)c1cc([N+](=O)[O-])c(C)c([N+](=O)[O-])c1	-7.3	i	2.9	21.8	2.5
OCC[C@@H]1C[C@H](O)[C@@H](O)[C@@]2(OCc3ccc(CO)cc32)O1	.	i	7.3	-10.8	-7.8
CCOCCCNC(=O)C(NC(=O)CNC(C)=O)c1ccc(Cl)cc1 (stereo not drawn)	1.4	i	24.1*	-3.3	-4.8
Oc1c(/C=C/C=C/C=Nc2ccccc2)sc(=S)n1Cc1ccccc1	-20.5	i	-145.2	21.4	32.0*
CN1CCN(S(=O)(=O)c2ccc(N3CCc4ccccc4C3)nc2)CC1	-18.8	i	21.4*	41.7	-8.9
Cc1ccc(NC(=O)CC2SC(=O)N(c3ccccc3)C2=O)cc1 (stereo not drawn)	89.2*	i	8.2	-7.5	-6.2
CCCNC(=O)c1ccc2c(=O)c(O)c(C)[nH]c2c1	-4.3	i	20.8*	-12.9	-3.8
